Results as given in PubChem BioAssay (Tox21).
Results filed as inconclusive are left out. A call without a number means that no potency is given here. A number with no mark means an inactive call. Activity calls are given as the source filed them. Unless noted, calls follow the shape of the dose curve; as a rule, active = well fitted curve in the direction sought with a large enough effect in the repeat runs; inconclusive = weak or mixed curves; inactive = no such curve, though single readings can be large; an effect the other way counts as inactive or inconclusive.

Experiments:
[1] = molecular target: Retinoic acid receptor RXR-alpha (Homo sapiens) (UniProt P19793); assay: qHTS assay to identify small molecule agonists of the RXR signaling pathway (AID 1159527; calls by dose curve; also: nearly all actives have a fitted effect of over 35% in size; also: potency is read from the fitted curve at half-maximal effect)
In short: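 Agonist mode; 9-cis retinoic acid positive control. HEK 293T UAS-bla reporter cells, 2% charcoal-stripped FBS, 16 hr compound exposure at 37 C/5% CO2. LiveBLAzer B/G FRET substrate 2 hr RT; ex 405, em 460/530 nm.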

[2] = qHTS assay to identify small molecule agonists of the RXR signaling pathway - cell viability counter screen (AID 1159529); also: series mostly up to about 77 µM; nearly all actives have a fitted effect of over 50% in size
In short: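 Luminescence from CellTiter-Glo (30 min, RT) measured viability in the same wells as the beta-lactamase reporter readout. Cells: GeneBLAzer RXR-alpha HEK 293T, 2% charcoal-stripped FBS. Compound exposure 16 hr, 37 C.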

[3] = qHTS assay to identify small molecule antagonists of the retinoid acid receptor (RAR) signaling pathway - cell viability counter screen (AID 1159551); also: nearly all actives have a fitted effect of over 35% in size
In short: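 C3RL4 RARE-luciferase line; cpds + retinol 1 uM final, 6 h, 37 C/5% CO2; CellTiter-Glo ATP luminescence, 30 min RT.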

Chain of Retinoic acid receptor RXR-alpha (Homo sapiens) (P19793 whole entry, looked up): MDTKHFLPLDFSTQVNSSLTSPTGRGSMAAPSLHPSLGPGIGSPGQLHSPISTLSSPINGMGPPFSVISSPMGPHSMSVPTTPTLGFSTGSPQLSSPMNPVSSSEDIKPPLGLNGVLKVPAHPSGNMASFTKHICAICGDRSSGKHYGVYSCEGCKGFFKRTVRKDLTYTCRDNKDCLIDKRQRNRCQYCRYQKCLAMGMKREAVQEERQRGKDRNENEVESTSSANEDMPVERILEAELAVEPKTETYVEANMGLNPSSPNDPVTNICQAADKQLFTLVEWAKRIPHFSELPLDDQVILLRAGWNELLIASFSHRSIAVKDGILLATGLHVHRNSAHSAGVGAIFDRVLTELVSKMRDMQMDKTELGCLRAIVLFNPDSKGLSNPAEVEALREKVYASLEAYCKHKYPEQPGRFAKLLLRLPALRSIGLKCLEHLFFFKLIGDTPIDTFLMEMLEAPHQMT

SMILES	Potency [1]	Potency [2]	outcome [3]	activation [1]	activity change, negative = cytotoxicity [2]	activity change, negative = cytotoxicity [3]
CC(C)CCCC(C)CCCC(C)CCCCC(C)CCCC(C)CCCC(C)C (stereo not drawn)	inactive	inactive	inactive	–	–	–
COC(C(=O)O)c1ccccc1 (stereo not drawn)	inactive	inactive	inactive	–	–	–
C=CCSCC1Nc2cc(Cl)c(S(N)(=O)=O)cc2S(=O)(=O)N1 (stereo not drawn)	inactive	inactive	inactive	–	–	–
Fc1ccccc1-c1ccccc1	inactive	inactive	inactive	–	–	–
O=Cc1ccccc1[N+](=O)[O-]	inactive	inactive	inactive	–	–	–
CCCCCCC(CCCCCCCCCCC(=O)OCC(COC(C)=O)OC(C)=O)OC(C)=O (stereo not drawn)	inactive	inactive	inactive	–	–	–
O=[N+]([O-])c1ccc(CCO)cc1	inactive	inactive	inactive	–	–	–
O=C(O)CCNC(=O)c1ccc(N=Nc2ccc(O)c(C(=O)O)c2)cc1	inactive	inactive	inactive	–	–	–
CCCC(=O)O[C@]1(C(=O)CCl)[C@@H](C)C[C@H]2[C@@H]3CCC4=CC(=O)C=C[C@]4(C)[C@@]3(F)C(=O)C[C@@]21C	inactive	inactive	inactive	–	–	–
CCCCOCC(C)OCC(C)O (stereo not drawn)	inactive	inactive	inactive	–	–	–
CC1(C)SC(C)(C)SC(C)(C)S1	inactive	inactive	inactive	–	–	–
CCCc1ccc(N)cc1	inactive	inactive	inactive	–	–	–
CC(C)(O)C(=O)c1ccc(OCCO)cc1	inactive	inactive	inactive	–	–	–
CC1=CCC2C(C1)C2(C)C (stereo not drawn)	inactive	inactive	inactive	–	–	–
Cc1cc(C)c(NC(=O)CN(CC(=O)O)CC(=O)O)c(C)c1Br	inactive	inactive	inactive	–	–	–
OC1OC[C@@H](O)[C@H](O)[C@H]1O (stereo partly drawn)	inactive	inactive	inactive	–	–	–
CCn1c(=O)c2c(nc(/C=C/c3ccc(OC)c(OC)c3)n2C)n(CC)c1=O	inactive	inactive	inactive	–	–	–
COc1cccc(Br)c1	inactive	inactive	inactive	–	–	–
OCC(O)[C@@H](O)[C@H](O)[C@H](O)CO[C@H]1O[C@H](CO)[C@@H](O)[C@H](O)[C@H]1O (stereo partly drawn)	inactive	inactive	inactive	–	–	–
CN(C)CCn1nnnc1SCC1=C(C(=O)O)N2C(=O)[C@@H](NC(=O)Cc3csc(N)n3)[C@H]2SC1	inactive	inactive	inactive	–	–	–
c1ccc(CCCc2ccccn2)cc1	inactive	inactive	inactive	–	–	–
C=CCOCC(O)CS(=O)(=O)O (stereo not drawn)	inactive	inactive	inactive	–	–	–
CC(C)=CC(=O)O	inactive	inactive	inactive	–	–	–

SMILES	Potency [1]	Potency [2]	outcome [3]	activation [1]	activity change, negative = cytotoxicity [2]	activity change, negative = cytotoxicity [3]
OC/C=C/c1ccccc1	inactive	inactive	inactive	–	–	–
COc1cc(C(=O)N2CCOCC2)cc(OC)c1OC	inactive	inactive	inactive	–	–	–
O=C(O)/C=C/c1ccc(/C=C/C(=O)O)cc1	inactive	inactive	inactive	–	–	–
CC/C=C\C#N	inactive	inactive	inactive	–	–	–
O=C(O)c1ccc[n+]([O-])c1	inactive	inactive	inactive	–	–	–
CCn1cc(C(=O)O)c(=O)c2cc(F)c(N3CCN(C)CC3)cc21	–	–	–	8.93% [at 15.8 µM]	6.61% [at 15.8 µM]	1.65% [at 19 µM]
CCN(CC)S(=O)(=O)c1ccc(C(=O)O)cc1	inactive	inactive	inactive	–	–	–
Nc1ccc2cc(S(=O)(=O)O)ccc2c1	inactive	inactive	inactive	–	–	–
CC(C)=CCC/C(C)=C/C(=O)O	inactive	inactive	inactive	–	–	–
Cc1cc(C)cc(OCC2CNC(=O)O2)c1 (stereo not drawn)	inactive	inactive	inactive	–	–	–
O=c1[nH]c(=O)n([C@H]2O[C@H](CO)[C@@H](O)[C@@H]2O)cc1/C=C\Br	inactive	inactive	inactive	–	–	–
NS(=O)(=O)c1cc2c(cc1C(F)(F)F)NC(Cc1ccccc1)NS2(=O)=O (stereo not drawn)	inactive	inactive	inactive	–	–	–
CC1=CC(C)C(C=O)C(C)C1 (stereo not drawn)	inactive	inactive	inactive	–	–	–
CC(C)c1cccc(O)c1	inactive	inactive	inactive	–	–	–
CC(C)(C)CC(C)(C)N	2.12 µM (active)	inactive	inactive	–	–	–
CC(C)CCCCCCN	inactive	inactive	inactive	–	–	–
CO[Si](OC)(OC)OC	inactive	inactive	inactive	–	–	–
O=C(O)c1ccccc1S	inactive	inactive	inactive	–	–	–
CC(=O)N[C@@H](CCC(N)=O)C(=O)O	inactive	inactive	inactive	–	–	–
COc1nc(C)nc(N)n1	inactive	inactive	inactive	–	–	–
Nc1ccn(C2CO[C@H](CO)O2)c(=O)n1 (stereo partly drawn)	inactive	inactive	inactive	–	–	–
C=C(C)C(=O)NCCC[N+](C)(C)C	inactive	inactive	inactive	–	–	–
CN(C)CCOC(c1ccc(Cl)cc1)c1ccccn1 (stereo not drawn)	inactive	inactive	inactive	–	–	–
